Test results taken from PubChem BioAssay (NCATS).
Unmarked numbers belong to inactive results. Results filed as inconclusive are left out. Entries that show only a call come without a potency. Active and inactive are the calls of the source. Unless noted, calls come from the whole dose curve; as a rule, active = well fitted cell-killing curve with a large enough effect; inconclusive = small, poorly fitted or top-dose-only effect, or effect the other way; inactive = flat fitted curve, though single readings scatter.

Tested on: not listed separately
Assay: qHTS assay for cell viability of HEK293 cells (AID 743288); note: nearly all actives have a fitted effect of over 50% in size; note: potency is the fitted concentration of half-maximal effect
Conditions: ATP luminescence (CellTiter-Glo), 18 h; max response: active compounds read low
In short: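 Luminescent ATP quantitation served as the viability read-out. Cells (parental HEK293, 2,000/well) received compounds after at least 5 h at 37 C and were exposed for 18 h before a 30 min room-temperature reagent step.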

Row | SMILES | max response | Potency
1 | CC[C@H]1CCCC(O[C@H]2CC[C@H](N(C)C)[C@@H](C)O2)[C@@H](C)C(=O)C2=C[C@@H]3[C@@H](C=C[C@@H]4C[C@@H](O[C@@H]5O[C@@H](C)[C@H](OC)[C@@H](OC)[C@H]5OC)C[C@@H]34)[C@@H]2CC(=O)O1 (stereo partly specified) | -1.89% | –
2 | CCCCCCCCCCCCN(C)C | -1.64% | –
3 | CSC1=N[C@@](C)(c2ccccc2)C(=O)N1Nc1ccccc1 | -18% | –
4 | CCC[CH2][Sn]([Cl])([Cl])[CH2]CCC | – | 39.8 µM (active)
5 | CC(C)N(C(=O)SCC(Cl)=C(Cl)Cl)C(C)C | 2.96% | –
6 | CCC[CH2][Sn]1([CH2]CCC)[O]C(=O)C=CC(=O)[O]1 | – | 39.8 µM (active)
7 | O=P(Oc1ccccc1)(Oc1ccccc1)Oc1ccccc1 | -15.7% | –

Tested on: not listed separately
Assay: qHTS assay for cell viability of the p53RE-bla HCT-116 cell line (AID 743292); note: nearly all actives have a fitted effect of over 55% in size; note: potency is the fitted concentration of half-maximal effect
Conditions: p53RE-bla HCT-116 viability, ATP luminescence, 16 h; series mostly up to 95 µM
In short: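 Quantitative high-throughput format: compounds in DMSO were pinned onto p53RE-bla HCT-116 cells (4,000/well) and incubated 16 h at 37 C. Total intracellular ATP, read by CellTiter-Glo luminescence, reflects viable cell number.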

Row | SMILES | Potency
8 | Fc1ccc(Oc2ccnc3cc(Cl)cc(Cl)c23)cc1 | inactive
9 | COC(=O)N(OC)c1ccccc1COc1ccn(-c2ccc(Cl)cc2)n1 | inactive
10 | CC[C@H]1CCCC(O[C@H]2CC[C@H](N(C)C)[C@@H](C)O2)[C@@H](C)C(=O)C2=C[C@@H]3[C@@H](C=C[C@@H]4C[C@@H](O[C@@H]5O[C@@H](C)[C@H](OC)[C@@H](OC)[C@H]5OC)C[C@@H]34)[C@@H]2CC(=O)O1 (stereo partly specified) | inactive
11 | O=C(O)[C@@H]1[C@H](C(=O)O)[C@@]2(Cl)C(Cl)=C(Cl)[C@]1(Cl)C2(Cl)Cl | inactive
12 | CCCCCCCCCCCCN(C)C | inactive
13 | CCOP(=S)(OCC)SCn1nnc2ccccc2c1=O | inactive
14 | CSC1=N[C@@](C)(c2ccccc2)C(=O)N1Nc1ccccc1 | inactive
15 | CC(C)(C)c1ccc(CSc2cnn(C(C)(C)C)c(=O)c2Cl)cc1 | inactive
16 | CC(c1ccc(O)cc1)(c1ccc(O)cc1)c1ccc(O)cc1 | inactive
17 | CCC[CH2][Sn]1([CH2]CCC)[O]C(=O)C=CC(=O)[O]1 | 70.8 µM (active)
18 | CCC(C)c1cc([N+](=O)[O-])cc([N+](=O)[O-])c1O (stereo unspecified) | inactive
19 | O=P(Oc1ccccc1)(Oc1ccccc1)Oc1ccccc1 | inactive

Biological target: Nuclear receptor subfamily 1 group I member 2 (Rattus norvegicus) (UniProt Q9R1A7)
Assay: qHTS assay for small molecule activators of the rat pregnane X receptor (rPXR) signaling pathway (AID 651751; call rule not given here)
Conditions: rPXR reporter cells, luciferase (One-Glo), 24 h

Sequence of Nuclear receptor subfamily 1 group I member 2 (Rattus norvegicus) (Q9R1A7 whole entry, looked up): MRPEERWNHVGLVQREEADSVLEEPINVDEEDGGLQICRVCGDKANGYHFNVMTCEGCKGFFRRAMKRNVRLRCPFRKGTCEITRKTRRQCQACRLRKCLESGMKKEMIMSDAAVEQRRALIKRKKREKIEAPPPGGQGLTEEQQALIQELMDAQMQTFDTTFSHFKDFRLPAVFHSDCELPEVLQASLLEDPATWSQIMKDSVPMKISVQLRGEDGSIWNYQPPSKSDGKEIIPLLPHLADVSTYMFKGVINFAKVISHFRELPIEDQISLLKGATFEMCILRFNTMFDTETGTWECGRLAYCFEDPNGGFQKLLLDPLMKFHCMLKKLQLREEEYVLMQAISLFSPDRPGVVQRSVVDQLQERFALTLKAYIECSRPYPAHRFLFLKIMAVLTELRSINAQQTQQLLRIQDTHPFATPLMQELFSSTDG

Row | SMILES | max response
20 | COC(=O)N(OC)c1ccccc1COc1ccn(-c2ccc(Cl)cc2)n1 | -12.5%
21 | CC[C@H]1CCCC(O[C@H]2CC[C@H](N(C)C)[C@@H](C)O2)[C@@H](C)C(=O)C2=C[C@@H]3[C@@H](C=C[C@@H]4C[C@@H](O[C@@H]5O[C@@H](C)[C@H](OC)[C@@H](OC)[C@H]5OC)C[C@@H]34)[C@@H]2CC(=O)O1 (stereo partly specified) | -7.6%
22 | O=C(O)[C@@H]1[C@H](C(=O)O)[C@@]2(Cl)C(Cl)=C(Cl)[C@]1(Cl)C2(Cl)Cl | 4.23%
23 | CCCCCCCCCCCCN(C)C | -0.417%
24 | CCC[CH2][Sn]([Cl])([Cl])[CH2]CCC | -14.6%
25 | CC(c1ccc(O)cc1)(c1ccc(O)cc1)c1ccc(O)cc1 | -0.575%
26 | CCC[CH2][Sn]1([CH2]CCC)[O]C(=O)C=CC(=O)[O]1 | -13%

Tested on: not listed separately
Assay: qHTS assay for small molecule activators of the human pregnane X receptor (PXR) signaling pathway (AID 720659; call rule not given here)
Conditions: DPX-2 HepG2 CYP3A4-luciferase, 24 h; series mostly up to 92.3 µM

Row | SMILES | outcome
27 | COC(=O)N(OC)c1ccccc1COc1ccn(-c2ccc(Cl)cc2)n1 | inactive
28 | CC[C@H]1CCCC(O[C@H]2CC[C@H](N(C)C)[C@@H](C)O2)[C@@H](C)C(=O)C2=C[C@@H]3[C@@H](C=C[C@@H]4C[C@@H](O[C@@H]5O[C@@H](C)[C@H](OC)[C@@H](OC)[C@H]5OC)C[C@@H]34)[C@@H]2CC(=O)O1 (stereo partly specified) | inactive
29 | CCCCCCCCCCCCN(C)C | inactive
30 | CC(C)(C)c1ccc(CSc2cnn(C(C)(C)C)c(=O)c2Cl)cc1 | inactive
31 | CCC[CH2][Sn]1([CH2]CCC)[O]C(=O)C=CC(=O)[O]1 | inactive
